NPC1 prom act – qHTS Assay for NPC1 Promoter Activators | Huh7 NPC1 promoter luciferase reporter, 24 h | Potency, µM (series often up to 9.22 µM), for inactives: at the top dose activation, actives largely listed as activators | actives 2.4% (n = 320,000) | AID 485313, 2010; further: % of control where 0% means no effect; nearly all actives have a fitted effect of over 60% in size
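Luminescence from an NPC1 promoter-driven luciferase reporter in stably transfected Huh7 cells was measured after 24 h compound treatment at 37 °C, followed by 10 min ambient incubation with luciferase detection reagent.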
SMN2 splice up – qHTS Assay for Enhancers of SMN2 Splice Variant Expression | Potency, µM (doses to about 46.1 µM), for inactives: at the highest dose activity change, positive = activation, usual class: activators | HEK293 SMN2-luciferase splicing reporter, luminescence, 30-36 h | actives 2.8% (n = 210,000); further: % of control where 0% means no effect; nearly all actives have a fitted effect of over 55% in size
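qHTS luciferase splicing reporter: luminescence rises when SMN2 exon 7 is included in transfected HEK293 cells. Compound exposure lasted 30-36 h at 37C, with 4.5 mM final sodium butyrate as control, followed by a ONE-Glo read.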
KinaseGlo FLuc – Counterscreen for Luciferase (Kinase-Glo TM) Inhibition; Luciferin 4-monooxygenase (Photuris pensylvanica), Q27757; Kinase-Glo luciferase, ATP luminescence, 8 min; Potency, µM (top dose mostly 38.3 µM), without a hit: at the highest dose activity change, negative = inhibition, hits mostly inhibitors; actives 0.28% (n = 200,000); further: on the % scale 0 is the no-effect control and ±100 the full control effect; nearly all actives have a fitted effect of over 60% in size
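Inhibition of Kinase-Glo luciferase light generation was assessed at 10 uM ATP in pH 7.2 imidazole buffer, with luminescence measured after eight minutes at ambient temperature.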
FLuc modulator – qHTS profiling assay for firefly luciferase inhibitor/activator using purifed enzyme and Km concentrations of substrates (counterscreen for miR-21 project). AID 588342, 2011. Potency, µM (top dose mostly 57.5 µM), for inactives: top-dose activity change, negative = inhibition, actives largely listed as inhibitors. purified FLuc, Km substrates, luminescence inhibition. actives 6.9% (n = 360,000);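 further: plate controls were vehicle for no effect and reference inhibitor for full effect; nearly all actives have a fitted effect of over 55% in size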
Target sequence (P08659 whole entry, looked up): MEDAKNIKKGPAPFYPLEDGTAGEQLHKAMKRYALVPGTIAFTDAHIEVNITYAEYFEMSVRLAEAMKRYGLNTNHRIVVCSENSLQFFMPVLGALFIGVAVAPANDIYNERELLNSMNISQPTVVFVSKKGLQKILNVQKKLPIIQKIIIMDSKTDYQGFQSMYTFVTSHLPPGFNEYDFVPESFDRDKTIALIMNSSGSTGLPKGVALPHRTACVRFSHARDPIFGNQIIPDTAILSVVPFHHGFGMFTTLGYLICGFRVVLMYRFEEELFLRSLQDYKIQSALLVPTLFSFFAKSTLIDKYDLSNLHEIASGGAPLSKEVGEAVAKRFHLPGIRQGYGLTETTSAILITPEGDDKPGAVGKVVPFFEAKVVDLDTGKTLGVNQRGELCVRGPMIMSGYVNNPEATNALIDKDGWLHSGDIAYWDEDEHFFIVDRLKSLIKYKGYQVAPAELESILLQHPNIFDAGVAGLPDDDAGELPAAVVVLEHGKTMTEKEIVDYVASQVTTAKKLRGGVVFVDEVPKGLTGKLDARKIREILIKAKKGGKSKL
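Biochemical qHTS of compounds, final roughly 60 µM downward over six points, against 10 nM purified firefly luciferase using Km concentrations of substrates (10 uM D-luciferin, 10 uM ATP) in Tris acetate pH 7.5 buffer; luminescence output.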
Rab9 promoter act – qHTS Assay for Rab9 Promoter Activators | Huh7 Rab9 promoter-luciferase reporter, luminescence, 24 h | Potency, µM (titrated, usually from 9.22 µM), without a hit: at the highest dose activation, negative = inhibition, usual class: activators | actives 2.8% (n = 320,000) | AID 485297, 2010; further: % of control where 0% means no effect; nearly all actives have a fitted effect of over 60% in size
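Cell-based reporter: Huh7 stable for Rab9 promoter-driven luciferase, plated in reduced-serum medium with 10% FBS at 1500 cells/well, compound-treated 24 h at 37 °C, luminescence read after 10 min reagent.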
* hit, by the source's call; ? = inconclusive; · = no result shown; [ ] = remark or other dose. Only some compounds are listed: those with a hit (about 7.3% of all), similar ones and a draw of the others. The call rests on the fitted dose curve; in most records, active means well fitted curve in the direction sought with a large enough effect; inconclusive means small, poorly fitted or top-dose-only effect, or another doubt; inactive means no such curve, though single readings can be large; an effect the other way counts as inactive or inconclusive. Potency means the concentration at half of the fitted maximal effect.

SMILES	NPC1 prom act	SMN2 splice up	KinaseGlo FLuc	FLuc modulator	Rab9 promoter act
CCOc1ccccc1NC(=O)Nc1nnc(N2CCCCCC2)s1	·	·	·	15.1µM*	·
COc1ccc(N2Cc3ccccc3C2=O)cc1	?	·	·	3.38µM*	0.501µM*
CCN(CC)c1ccc(C(=O)NC(=S)N2CCN(Cc3ccc4c(c3)OCO4)CC2)cc1	0.1%	11.9%	-3.5%	21.3µM*	1.3%
O=C(N[C@@H](c1ccccc1)[C@@H]1C[C@H]1C(=O)NCc1ccccc1)OCc1ccccc1	·	-19.3%	-0.2%	·	·
CSc1ccc(CNc2ccc(Cl)cc2)cc1	24.5%	15.0%	-3.1%	15.1µM*	?
CCOc1ccc(S(=O)(=O)NCCc2sc3nc(-c4ccc(F)cc4)nn3c2C)cc1	·	·	·	5.8%	·
O=C(Nc1ccc(CN2CCOCC2)cc1)c1ccccc1F	3.16µM*	11.2µM*	-6.3%	?	?
O=C(N/N=C/c1ccc(O)cc1)c1csc2ccccc12	19.3%	4.1%	-6.5%	15.1µM*	1.4%
Cc1cc(OCc2cc(C(=O)N3CCN(CC4CC4)CC3)no2)cc(C)c1Cl	-5.9%	·	·	-1.0%	0.0%
COC(=O)c1cccc(COC(=O)c2ccc(N(C)C)cc2)c1	25.4%	?	6.7%	?	?
CC1CCc2sc(C(=O)NNC(=S)NC3CC3)cc2C1 (stereo unspecified)	?	·	·	-15.7%	1.12µM*
O=C(c1ccc2c(c1)N(Cc1ccc(F)cc1)CCS2)N1CCN(c2ccccc2)CC1	·	-17.7%	·	-9.3%	·
C=CCn1c(NC(=O)c2ccc(C)cc2)nc2ccccc21	2.82µM*	·	·	?	?
COc1cccc(NC(=O)Cn2c(=O)n(CCCC(=O)NCc3ccc4c(c3)OCO4)c(=O)c3ccccc32)c1	·	-6.0%	·	-0.4%	·
CC(=O)c1ccc(NC(=O)c2noc(C(C)C)c2[N+](=O)[O-])cc1	14.3%	-7.6%	0.4%	-13.6%	17.8%
CCOc1ccc(NC(=O)c2ccc(NC(=O)c3ccccc3Br)cc2)cc1	-0.7%	·	·	-14.8%	-1.4%
COc1ccc(-c2nnc3sc(COc4ccc(C)cc4)nn23)cc1	2.3%	-1.4%	-1.8%	?	-4.8%
COc1ccc(C(=O)Nc2cc3c(cc2C(=O)c2ccccc2Cl)OCCO3)cc1	·	2.5%	·	-11.3%	·
CCc1ccccc1NS(=O)(=O)c1cc(Br)cc2c1N(C(=O)C1CC1)CC2	·	-22.6%	·	-13.8%	·
Cc1cccc(/C(N)=N/OC(=O)c2ccoc2C)c1	1.12µM*	·	·	3.79µM*	1.26µM*
N=c1c2c3c(sc2nc2n1CCCCC2)CCCCC3	?	6.4%	-1.4%	16.9µM*	?
Cc1onc(-c2ccccc2)c1C(=O)NC(=S)NNC(=O)c1cc(-c2ccc(F)cc2)n[nH]1	0.5%	·	·	15.1µM*	-1.7%
CCCC(=O)N1CCN(c2ccc(NC(=O)c3ccc([N+](=O)[O-])o3)cc2Cl)CC1	-16.5%	-47.8%	1.3%	3.9%	-2.9%
O=C(Nc1ccc(F)cc1)c1cccnc1	-1.0%	·	·	1.0%	-0.7%
Cc1ccccc1OCc1nc2c3c(ncn2n1)-c1ccccc1CC31CCCC1	-5.7%	-32.1%	-2.4%	-0.4%	0.1%
Cn1nnc(NC(=O)c2ccc3ccccc3c2)n1	12.2%	3.7%	-0.6%	15.1µM*	27.5%
COc1ccc(-c2nn(-c3ccccc3)cc2C(=O)Nc2cccc(C(=O)O)c2)cc1[N+](=O)[O-]	1.6%	·	·	?	12.8%
